The supplement of paper PMC8726507

system: Plasmodium falciparum NF54-HGL (transmission to Anopheles stephensi); test: percentage of barcode signal found in uninfected mosquitoes (transmission-blocking activity); higher = stronger blocking of transmission to mosquito, active = 80 or more; details: 10 µM; gametocyte preincubation time 24 h; readout time post-feed 8 days
Protocol: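 The mixture was fed to Anopheles stephensi in 96-well plates as blood meals tagged with DNA-barcoded Asaia bacteria. Eight days later, mosquitoes were classed infected or uninfected by luminescence (mean + 5 SD of unfed controls). Barcodes were quantified by Luminex MagPlex-TAG in the pooled uninfected and infected Asaia cultures, background-corrected, and the score is % of barcode signal in uninfected mosquitoes = 100*Iu/(Iu+Ii).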

| Structure (SMILES) | percentage of barcode signal found in uninfected mosquitoes |
| --- | --- |
| COc1ccc(-c2cnc3ccc(N4CCCC4)nn23)cc1OC | 75.3% (inactive) |
| COc1ccc(OC(C)C(=O)Nc2ccc(Cl)cc2C)cc1 (configuration not stated) | -0.09% (inactive) |
| Cc1nn2c(=O)c3c([nH]c2c1-c1ccc(Cl)cc1)CCCC3 | 40.4% (inactive) |
| CNC(=O)c1cc(S(=O)(=O)N2CCN(c3ccccn3)CC2)cs1 | 37.8% (inactive) |
| OCCc1ccc(Nc2nccc(-c3nnc4ccccn34)n2)cc1 | 77% (inactive) |
| N#Cc1ccc(-c2cnc(N)c(-c3ccc(C(N)=O)cc3)n2)cc1 | 69.6% (inactive) |
| Cc1nnc(NC(=O)c2cn(-c3ccccc3)nc2-c2ccccc2C)o1 | 81% (active) |
| CNC(=O)C1Cc2ccccc2N1C(=O)Cc1ccc(F)cc1 (configuration not stated) | 27.5% (inactive) |
| CC1COC2(CCN(c3nc(=O)c4cc(C(F)(F)F)cc([N+](=O)[O-])c4s3)CC2)O1 (configuration not stated) | 26.7% (inactive) |
| COCC(C)NC(=O)CSc1ncnc2sc(-c3ccccc3)cc12 (configuration not stated) | 47.4% (inactive) |
| CCn1cnc2c(Nc3cc(F)cc(F)c3)nc(C#N)nc21 | 33.6% (inactive) |
| Cc1ccc2cc(C3NC(=O)c4ccccc4N3)c(Cl)nc2c1 (configuration not stated) | 71.8% (inactive) |
| CC(C)C(NC(=O)Cc1cccc2ccccc12)C(=O)Nc1cccc(C#N)c1 (configuration not stated) | 53.4% (inactive) |
| CCN(CC)S(=O)(=O)c1ccc(Cl)c(C(=O)Nc2ccc3nc(C)sc3c2)c1 | 86.1% (active) |
| O=C(Nc1nnc(-c2ccc(Cl)cc2)o1)c1cccc(C(F)(F)F)c1 | -0.664% (inactive) |
| CC1CC1C(=O)NC1CCN(CC2(c3ccccc3)CCCCC2)CC1 (configuration not stated) | 97.6% (active) |
| COc1ccc(-c2onc(C(F)(F)F)c2-c2ccc(Cl)cc2)c(O)c1 | 25.2% (inactive) |
